Calls of active or inactive are those of the source. Rule for the calls: active = hit-call score of the fitted dose curve at least 0.9, where 1 is the maximum; inactive = score below 0.9.
Assay: ATG_Oct_MLP_CIS: Attagene CIS-FACTORIAL HepG2 Assay for human Octamer-Binding Transcription Factor (Oct) (AID 2282993)
Details: HepG2 Attagene cis-factorial Oct reporter, mRNA; actives raise or lower the signal
Procedure: ATG_CIS is a cell-based, multiplexed-readout assay that uses HepG2, a human liver cell line, with measurements taken at 24 hours after chemical dosing in a 24-well plate.ATG_Oct_MLP_CIS is one of 52 assay component(s) measured or calculated from the ATG_CIS assay. It is designed to make measurements of mRNA induction, a form of inducible reporter, as detected with fluorescence intensity signals by Reverse transcription polymerase chain reaction (RT-PCR) and Capillary electrophoresis technology.Data from the assay component ATG_Oct_MLP_CIS was analyzed into 1 assay endpoint. This assay endpoint, ATG_Oct_MLP_CIS, was analyzed with bidirectional fitting relative to DMSO as the negative control and baseline of activity. Using a type of inducible reporter, measures of mRNA for gain or loss-of-signal activity can be used to understand the reporter gene at the transcription factor-level as they relate to the gene POU2F1. Furthermore, this assay endpoint can be referred to as a primary readout, because this assay has produced multiple assay endpoints where this one serves a reporter gene function. To generalize the intended target to other relatable targets, this assay endpoint is annotated to the dna binding intended target family, where the subfamily is POU domain protein.
Human liver HepG2 cells are transiently transfected with multiple reporter transcription units (MRTUs) in 6-well plates using FuGene 6 reagent (Roche; 3 ml FuGene/1 mg DNA). The MRTU constructs are regulated by a cis-regulating element (promoter). […] A major difference between the CIS and TRANS system is that in CIS activities of endogenous TFs are measured, whereas the TRANS assay evaluates changes in activities of exogenous, chimeric NR-Gal4 proteins. […] At the end of 24 hour incubation, total RNA was isolated using TriZol reagent (Invitrogen). The isolated RNA is then reverse-transcribed using oligo(dT) primer and Mo-MLV reverse transcriptase (Invitrogen) with DNAse I (Ambion) treatment for 30 min. The one-tenth of the produced cDNA was amplified by PCR using Taq DNA polymerase (Invitrogen) and two reporter sequence-specific primers. The PCR products were fluorescently labeled by primer extension with 6-arboxyfluorescein (6-FAM) 5'-labeled reporter sequence-specific primer (2 min at 95 C, 20 s at 68 C and 10 min at 72 C) and these products were digested with 5U of HpaI (New England Biolabs) for 2h at 37 C. The fragments were purified using Qiaquick PCR columns (Qiagen), analyzed on an ABI 3130xL genetic analyzer (Applied Biosystems) with peak positions identified by using a set of X-rhodamine (ROX)-labeled MapMarker1000 molecular weight standards (BioVentures). The raw capillary electrophoresis data was processed using Attagraph software (Attagene).

Compound	outcome	AC50
O=C1CCc2ccccc2O1	inactive	–
NCCCCCCN	inactive	–
CC(C)(C)C(=O)c1ccccc1	inactive	–
CC(=O)Nc1ccccc1O	inactive	–
O=C=NC1CCC(CC2CCC(N=C=O)CC2)CC1 (stereo not given)	–	61.8 µM (active)
CCCCCCCCCCCCOCCO	–	56.5 µM (active)
OC1OC[C@@H](O)[C@H](O)[C@H]1O (stereo not given in full)	inactive	–
OC1C(O)C(O)C(O)C(O)C1O (stereo not given)	inactive	–
CCCC/C=C\CCCCCCCCCC=O	inactive	–
CN(CCOc1ccc(CC2SC(=O)NC2=O)cc1)c1ccccn1 (stereo not given)	inactive	–
Cc1ccc2n[nH]nc2c1	inactive	–
Clc1cccc(Cl)n1	inactive	–
CC(C)Oc1ccccc1O	inactive	–
CNC[C@H](O)c1cccc(O)c1	inactive	–
O=S(=O)(O)NC1CCCCC1	inactive	–
CCCCCCCCC	inactive	–
CCCCCNCCCCC	inactive	–
CC(C)=CCC[C@](C)(O)[C@@H]1CC=C(C)CC1	inactive	–
CCC(C)(O)CCC=C(C)C (stereo not given)	inactive	–
C=CC(=O)OCCOCCOCC	inactive	–

Compound	outcome	AC50
CSc1nnc(C(C)(C)C)c(=O)[nH]1	inactive	–
OCCOCCOCCOCCO	inactive	–
C[C@H]1C[C@H]2[C@@H]3CCC4=CC(=O)C=C[C@]4(C)[C@@]3(F)[C@@H](O)C[C@]2(C)[C@@]1(O)C(=O)COP(=O)(O)O	inactive	–
COC(=O)c1ccc(C)cc1	inactive	–
CC(C)(CO)[N+](=O)[O-]	inactive	–
CCC(=O)OCc1ccccc1	inactive	–
CC(C=O)Cc1ccc(C(C)C)cc1 (stereo not given)	inactive	–
O=C1c2ccccc2C(=O)N1SC1CCCCC1	inactive	–
C=C(C)C1CCC(C)CC1O (stereo not given)	inactive	–
CC(C)(C)c1n[nH]c(=S)n(N)c1=O	inactive	–
O=Nc1ccc(Nc2ccccc2)cc1	–	33.4 µM (active)
Cc1ccc(Nc2ccc(O)c3c2C(=O)c2ccccc2C3=O)cc1	inactive	–
O=C1NC(=O)c2ccccc21	inactive	–
NC(=O)NC1NC(=O)NC1=O (stereo not given)	inactive	–
CCCOCC(C)O (stereo not given)	inactive	–
CC(C)[C@H]1CC[C@@H](C)CC1=O	inactive	–
Cc1ccc(O)c(C(C)(C)C)c1	–	143 µM (active)
CCCCC/C=C/C=C/C=O	inactive	–
Cc1ccc(C=O)s1	inactive	–
CC(=O)Nc1ccc(CC(=O)O)cc1	inactive	–
